Measurements from PubChem BioAssay AID1159580 (chemical genetic matrix, 2015).
Values joined by “and” are separate entries in the source; they are usually repeats but may differ in a detail not shown here. Equal values may be shown once. Hit rate of the full screen: of about 5,500 compounds, about 2,000 (36%) were called active. Roughly 18% stayed inconclusive and do not appear here. Cut-off read from the data, not from the text of the source: active = normalized growth mostly below about 0.91 (no sharp cut-off); inconclusive = no clear call, values can overlap the other calls; inactive = mostly above about 0.92. The list shows a part of the results.

Experiment: chemical genetic growth profiling, strain panel (AID 1159580);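 note: tested at 20 µM; growth read once vehicle control cultures reached saturation at 30 °C; 1 = growth at the plate median or of vehicle wells; lower values mean less growth of the strain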
Conditions: growth OD

Measured: normalized growth

COC(=O)c1c(C)cc(OC(=O)c2c(C)cc(O)c(C=O)c2O)c(C)c1O
active: S. cerevisiae deletion strains, locus YGR135W, strain pre9, stronger effect = lower value 0.893 | S. cerevisiae deletion strains, locus YKR001C, strain vps1, stronger effect = lower value 0.891
inactive: S. cerevisiae deletion strains, locus YAL013W, strain DEP1, stronger effect = lower value 0.93 | S. cerevisiae deletion strains, locus YBR021W, strain FUR4, stronger effect = lower value 1.05 | S. cerevisiae deletion strains, locus YBR229C, strain ROT2, stronger effect = lower value 1 | S. cerevisiae deletion strains, locus YCL029C, strain bik1, stronger effect = lower value 0.994 | S. cerevisiae deletion strains, locus YDL035C, strain GPR1, stronger effect = lower value 0.994 | S. cerevisiae deletion strains, locus YDL074C, strain BRE1, stronger effect = lower value 1.03 | S. cerevisiae deletion strains, locus YDL101C, strain DUN1, stronger effect = lower value 1.01 | S. cerevisiae deletion strains, locus YDL185W, strain tfp1, stronger effect = lower value 0.991 | S. cerevisiae deletion strains, locus YDL192W, strain arf1, stronger effect = lower value 0.934 | S. cerevisiae deletion strains, locus YDR101C, strain arx1, stronger effect = lower value 0.994 | S. cerevisiae deletion strains, locus YDR162C, strain NBP2, stronger effect = lower value 0.899 | S. cerevisiae deletion strains, locus YDR318W, strain mcm21, stronger effect = lower value 0.934 | S. cerevisiae deletion strains, locus YDR388W, stronger effect = lower value 0.988 | S. cerevisiae deletion strains, locus YDR502C, strain sam2, stronger effect = lower value 0.984 | S. cerevisiae deletion strains, locus YEL061C, strain CIN8, stronger effect = lower value 0.971 | S. cerevisiae deletion strains, locus YER110C, stronger effect = lower value 1.03 | S. cerevisiae deletion strains, locus YER155C, strain BEM2, stronger effect = lower value 1.03 | S. cerevisiae deletion strains, locus YER167W, strain BCK2, stronger effect = lower value 0.999 | S. cerevisiae deletion strains, locus YGL078C, strain dbp3, stronger effect = lower value 1.01 | S. cerevisiae deletion strains, locus YGL086W, strain mad1, stronger effect = lower value 0.942 | S. cerevisiae deletion strains, locus YGL248W, strain PDE1, stronger effect = lower value 0.98 | S. cerevisiae deletion strains, locus YGR078C, strain PAC10, stronger effect = lower value 0.971 | S. cerevisiae deletion strains, locus YGR229C, strain SMI1, stronger effect = lower value 0.919 | S. cerevisiae deletion strains, locus YGR252W, strain gcn5, stronger effect = lower value 1.01 | S. cerevisiae deletion strains, locus YHR030C, strain SLT2, stronger effect = lower value 0.999 and 0.975 | S. cerevisiae deletion strains, locus YHR079C, strain IRE1 (second series), stronger effect = lower value 0.999 | S. cerevisiae deletion strains, locus YHR079C, strain IRE1, stronger effect = lower value 0.978 | S. cerevisiae deletion strains, locus YHR094C, strain hxt1, stronger effect = lower value 1 | S. cerevisiae deletion strains, locus YHR129C, strain ARP1, stronger effect = lower value 0.963 | S. cerevisiae deletion strains, locus YHR200W, strain rpn10, stronger effect = lower value 0.962 | S. cerevisiae deletion strains, locus YIL066C, strain RNR3, stronger effect = lower value 0.985 | S. cerevisiae deletion strains, locus YIL073C, strain SPO22, stronger effect = lower value 1.02 | S. cerevisiae deletion strains, locus YIL125W, strain kgd1, stronger effect = lower value 0.991 | S. cerevisiae deletion strains, locus YIR030C, strain dcg1, stronger effect = lower value 1.03 | S. cerevisiae deletion strains, locus YJL095W, strain BCK1, stronger effect = lower value 0.975 and 0.987 | S. cerevisiae deletion strains, locus YJL134W, strain LCB3, stronger effect = lower value 1.01 | S. cerevisiae deletion strains, locus YJL168C, strain set2, stronger effect = lower value 1.01 | S. cerevisiae deletion strains, locus YJL187C, strain SWE1 (second series), stronger effect = lower value 0.972 | S. cerevisiae deletion strains, locus YJR043C, strain POL32, stronger effect = lower value 0.971 | S. cerevisiae deletion strains, locus YJR066W, strain TOR1, stronger effect = lower value 0.919 | S. cerevisiae deletion strains, locus YKL068W, stronger effect = lower value 1.03 | S. cerevisiae deletion strains, locus YKL085W, strain MDH1 (second series), stronger effect = lower value 0.987 | S. cerevisiae deletion strains, locus YKL085W, strain MDH1, stronger effect = lower value 0.987 | S. cerevisiae deletion strains, locus YLR039C, strain RIC1, stronger effect = lower value 0.947 | S. cerevisiae deletion strains, locus YLR058C, strain SHM2, stronger effect = lower value 0.957 | S. cerevisiae deletion strains, locus YLR102C, strain apc9, stronger effect = lower value 1.02 | S. cerevisiae deletion strains, locus YLR113W, strain HOG1, stronger effect = lower value 0.995 | S. cerevisiae deletion strains, locus YLR262C, strain YPT6, stronger effect = lower value 0.933 | S. cerevisiae deletion strains, locus YLR268W, strain sec22, stronger effect = lower value 0.916 | S. cerevisiae deletion strains, locus YLR330W, strain CHS5, stronger effect = lower value 1.01 | S. cerevisiae deletion strains, locus YLR342W, strain FKS1 (second series), stronger effect = lower value 1.07 | S. cerevisiae deletion strains, locus YLR371W, strain rom2, stronger effect = lower value 0.99 | S. cerevisiae deletion strains, locus YLR418C, strain cdc73, stronger effect = lower value 0.924 | S. cerevisiae deletion strains, locus YML016C, strain PPZ1, stronger effect = lower value 1 | S. cerevisiae deletion strains, locus YML032C, strain rad52, stronger effect = lower value 0.96 | S. cerevisiae deletion strains, locus YML124C, strain tub3, stronger effect = lower value 1 | S. cerevisiae deletion strains, locus YMR078C, strain ctf18, stronger effect = lower value 1.02 | S. cerevisiae deletion strains, locus YMR223W, strain ubp8, stronger effect = lower value 0.938 | S. cerevisiae deletion strains, locus YMR263W, strain SAP30, stronger effect = lower value 0.987 | S. cerevisiae deletion strains, locus YMR307W, strain GAS1, stronger effect = lower value 0.789 | S. cerevisiae deletion strains, locus YNL067W, strain RPL9B, stronger effect = lower value 0.972 | S. cerevisiae deletion strains, locus YNL183C, strain NPR1, stronger effect = lower value 0.917 | S. cerevisiae deletion strains, locus YNL233W, strain BNI4, stronger effect = lower value 0.982 | S. cerevisiae deletion strains, locus YNL250W, strain rad50, stronger effect = lower value 0.988 | S. cerevisiae deletion strains, locus YNL271C, strain bni1, stronger effect = lower value 1.03 | S. cerevisiae deletion strains, locus YNL298W, strain CLA4, stronger effect = lower value 1.01 | S. cerevisiae deletion strains, locus YNL307C, strain MCK1, stronger effect = lower value 1.01 | S. cerevisiae deletion strains, locus YNR052C, strain pop2, stronger effect = lower value 1 | S. cerevisiae deletion strains, locus YOL006C, strain TOP1, stronger effect = lower value 1.06 | S. cerevisiae deletion strains, locus YOL012C, strain htz1 0.816 | S. cerevisiae deletion strains, locus YOL147C, strain pex11, stronger effect = lower value 1.04 | S. cerevisiae deletion strains, locus YOR061W, strain CKA2, stronger effect = lower value 1 | S. cerevisiae deletion strains, locus YOR069W, strain VPS5, stronger effect = lower value 1 | S. cerevisiae deletion strains, locus YOR136W, strain idh2, stronger effect = lower value 1.02 | S. cerevisiae deletion strains, locus YOR144C, strain elg1, stronger effect = lower value 1.01 | S. cerevisiae deletion strains, locus YOR184W, strain ser1, stronger effect = lower value 0.931 | S. cerevisiae deletion strains, locus YOR231W, strain MKK1, stronger effect = lower value 0.981 | S. cerevisiae deletion strains, locus YOR316C, strain cot1, stronger effect = lower value 1.03 | S. cerevisiae deletion strains, locus YPL256C, strain CLN2, stronger effect = lower value 0.988 | S. cerevisiae deletion strains, locus YPR119W, strain clb2, stronger effect = lower value 0.996 | S. cerevisiae deletion strains, locus YPR141C, strain kar3, stronger effect = lower value 1 | S. cerevisiae deletion strains, locus YPR163C, strain tif3, stronger effect = lower value 1.01 | S. cerevisiae deletion strains, locus YPR167C, strain met16, stronger effect = lower value 0.963 | S. cerevisiae deletion strains, strain wtn01, stronger effect = lower value 0.948 | S. cerevisiae strains, strain wild type, stronger effect = lower value 0.926
